Results published in PubChem BioAssay (Tox21).
Records with an inconclusive call do not appear. Where a call stands in place of a potency, no number is given. Calls of active or inactive are those of the source. Calls come from the whole dose curve; as a rule, active = well fitted curve in the direction sought with a large enough effect in the repeat runs; inconclusive = weak or mixed curves; inactive = no such curve, though single readings can be large; an effect the other way counts as inactive or inconclusive. Positions of bridges follow the written chain, without caps; N, C: chain ends. Non-standard residues stand in square brackets, D forms with d. Residues, ends and D or L forms follow the SMILES beside them. *: point of attachment. X2 = CC[C@H](C)CCCCC(=O)*; Dab = NCC[C@H](N)C(=O)O

Test system: not listed separately
Assay: qHTS assay to identify aromatase inhibitors - cell viability counter screen (AID 743084);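 note: cells stimulated with testosterone during compound exposure; nearly all actives have a fitted effect of over 55% in size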
Conditions: MCF-7 aro ERE viability, CellTiter-Fluor, 24 h; series mostly up to 70.3 µM

Row | Compound | Potency
1 | CCCC(CCC)C(N)=O | inactive
2 | O=C(Cn1c(=O)sc2ccc(Cl)cc21)N1CCN(CCO)CC1 | inactive
3 | CCCCCCCCCCCCCCCC(=O)OC[C@@H](COP(=O)([O-])OCC[N+](C)(C)C)OC(=O)CCCCCCCCCCCCCCC | inactive
4 | CC[C@H](C)CCCCC(=O)N[C@@H](CCN)C(=O)N[C@H](C(=O)N[C@@H](CCN)C(=O)N[C@H]1CCNC(=O)[C@H]([C@@H](C)O)NC(=O)[C@H](CCN)NC(=O)[C@H](CCN)NC(=O)[C@H](CC(C)C)NC(=O)[C@@H](CC(C)C)NC(=O)[C@H](CCN)NC1=O)[C@@H](C)O (X2-[Dab]T[Dab][Dab][Dab][dL]L[Dab][Dab]T; lactam 4-C) | inactive
5 | N[C@H](CCC(=O)O)C(=O)O | inactive

Molecular target: Aryl hydrocarbon receptor (Homo sapiens) (UniProt P35869)
Assay: qHTS assay to identify small molecule that activate the aryl hydrocarbon receptor (AhR) signaling pathway (AID 743085); note: nearly all actives have a fitted effect of over 15% in size; note: potency is the fitted concentration of half-maximal effect
Conditions: HepG2 AhR-luc (HG2L7.5c1), luciferase, 24 h; series mostly up to 70.3 µM
Outline: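 24 h compound exposure, 37C, HepG2-derived HG2L7.5c1 cells with DRE-responsive luciferase. Readouts: fluorescence viability, then luminescence at room temperature after 30 min.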

Chain of Aryl hydrocarbon receptor (Homo sapiens) (P35869 whole entry, looked up): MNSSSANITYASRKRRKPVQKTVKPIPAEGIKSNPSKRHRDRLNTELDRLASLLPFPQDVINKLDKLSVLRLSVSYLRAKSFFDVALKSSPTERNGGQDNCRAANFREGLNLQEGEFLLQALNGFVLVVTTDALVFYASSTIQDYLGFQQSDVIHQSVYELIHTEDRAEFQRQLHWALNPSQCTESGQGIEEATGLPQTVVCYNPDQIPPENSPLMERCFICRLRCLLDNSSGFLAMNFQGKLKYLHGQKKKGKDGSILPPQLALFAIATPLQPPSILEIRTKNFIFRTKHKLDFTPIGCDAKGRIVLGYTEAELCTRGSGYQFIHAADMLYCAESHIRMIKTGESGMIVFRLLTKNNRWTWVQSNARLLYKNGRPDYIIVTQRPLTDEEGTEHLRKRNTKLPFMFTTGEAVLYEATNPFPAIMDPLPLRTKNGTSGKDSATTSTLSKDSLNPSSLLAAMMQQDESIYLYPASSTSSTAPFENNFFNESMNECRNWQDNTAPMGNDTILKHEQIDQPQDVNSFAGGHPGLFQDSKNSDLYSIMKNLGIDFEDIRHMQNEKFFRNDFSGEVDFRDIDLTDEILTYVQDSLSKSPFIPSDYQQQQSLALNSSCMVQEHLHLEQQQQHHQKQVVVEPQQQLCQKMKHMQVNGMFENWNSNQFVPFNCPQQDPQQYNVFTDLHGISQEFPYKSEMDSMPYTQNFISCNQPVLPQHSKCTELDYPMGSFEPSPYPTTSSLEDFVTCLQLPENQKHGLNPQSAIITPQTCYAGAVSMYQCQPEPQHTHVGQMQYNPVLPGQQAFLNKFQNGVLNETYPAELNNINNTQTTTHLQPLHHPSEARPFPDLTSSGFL

Row | Compound | Potency
6 | CN=C(NC)NCc1ccccc1 | inactive
7 | C[C@@H]1C/C=C/C=C/C=C/C=C/[C@H](O[C@@H]2O[C@H](C)[C@@H](O)[C@H](N)[C@@H]2O)C[C@@H]2O[C@](O)(C[C@@H](O)C[C@H]3O[C@@H]3/C=C/C(=O)O1)C[C@H](O)[C@H]2C(=O)O | inactive
8 | CCCCOC(=O)C(=O)Nc1cccc(-c2nn[nH]n2)c1 | inactive
9 | CC[C@H](CC[C@@H](C)[C@H]1CC[C@H]2[C@@H]3CC=C4C[C@@H](O)CC[C@]4(C)[C@H]3CC[C@]12C)C(C)C | inactive
10 | COC(=O)CCC(=O)CN | inactive
11 | CC(=O)N[C@@H](CC(=O)N[C@@H](CCC(=O)O)C(=O)O)C(=O)O | inactive
12 | CCOC(=O)[C@H](CCc1ccccc1)N[C@H]1CCCN2CCC[C@@H](C(=O)O)N2C1=O | inactive
13 | O=[N+]([O-])c1ccc(Oc2ccc(N=C=S)cc2)cc1 | inactive
14 | C=C1c2c(Cl)ccc(O)c2C(O)=C2C(=O)[C@]3(O)C(O)=C(C(N)=O)C(=O)[C@@H](N(C)C)[C@@H]3[C@@H](O)[C@H]12 | inactive
15 | O=C(O)c1cccc(/C=C2/C[C@@H]3[C@@H](/C=C/[C@@H](O)C4CCCCC4)[C@H](O)C[C@@H]3O2)c1 | inactive
16 | CC(=O)O[C@H]1CC[C@@]2(C)C(=CC[C@H]3[C@@H]4CC[C@H](C(C)=O)[C@@]4(C)CC[C@@H]32)C1 | inactive
17 | NNc1nnc(Cc2ccncc2)c2ccccc12 | 11.9 µM (active)
18 | CS(=O)(=O)NC(=O)CCC/C=C\C[C@H]1C(=O)C[C@@H](O)[C@@H]1/C=C/[C@H](O)COc1ccccc1 | inactive
19 | CCCCC(F)(F)[C@@]1(O)CC[C@H]2[C@@H](CC(=O)[C@@H]2CCCCCCC(=O)O)O1 | inactive
20 | C[C@H](CSC(=O)c1ccccc1)C(=O)N1C[C@@H](Sc2ccccc2)C[C@H]1C(=O)O | inactive
21 | CC1(C)N=C(N)N=C(N)N1c1ccc(Cl)cc1 | inactive
22 | N[C@@H](C(=O)N[C@@H]1C(=O)N2C(C(=O)O)=C(Cl)CC[C@H]12)c1ccccc1 | inactive
23 | O=P(O)(O)OC(Cn1cncn1)(Cn1cncn1)c1ccc(F)cc1F | inactive
24 | CCCCCCCCCCCCCCCCCC(=O)OCCO | inactive
25 | Cc1nnc(C(C)C)n1C1C[C@H]2CC[C@@H](C1)N2CC[C@H](NC(=O)C1CCC(F)(F)CC1)c1ccccc1 (some centres undefined) | inactive

Row | Compound | Potency
26 | CCC(=O)OCC(=O)[C@@]1(OC(=O)CC)[C@@H](C)C[C@H]2[C@@H]3CCC4=CC(=O)C=C[C@]4(C)[C@@]3(Cl)[C@@H](O)C[C@@]21C | 10.6 µM (active)
27 | O=c1[nH]cnc2[nH]cc(CN3CCCCC3)c12 | inactive
28 | CC(C)(C)NC(=O)[C@H]1CC[C@H]2[C@@H]3CC=C4C=C(C(=O)O)CC[C@]4(C)[C@H]3CC[C@]12C | inactive
29 | C[N+]1(C)CCN(CC(O)(c2ccccc2)C2CCCCC2)CC1 (centres undefined) | inactive
30 | CN[C@@H]1[C@@H](O)[C@@H](O[C@@H]2[C@@H](O)[C@H](OC3OC(CN)=CCC3N)[C@@H](N)C[C@H]2N)OC[C@]1(C)O (some centres undefined) | inactive
31 | O=C(O)c1ccc(OCCn2ccnc2)cc1 | inactive
32 | CCCC(=O)N1CCCN(c2nc(N)c3cc(OC)c(OC)cc3n2)CC1 | 5.31 µM (active)
33 | CO[C@H]1C[C@H](O[C@H]2[C@H](C)O[C@@H](O[C@@H]3/C(C)=C/C[C@@H]4C[C@@H](C[C@]5(C=C[C@H](C)[C@@H](C6CCCCC6)O5)O4)OC(=O)[C@@H]4C=C(C)[C@@H](O)[C@H]5OC/C(=C\C=C\[C@@H]3C)[C@]54O)C[C@@H]2OC)O[C@@H](C)[C@@H]1O | inactive
34 | OCC(O)COc1ccc(Cl)cc1 (centres undefined) | inactive
35 | CC(C(=O)O)c1ccc(C2CCCCC2)c2ccccc12 (centres undefined) | inactive
36 | C/C=C1\NC(=O)[C@H]2CSSCC/C=C/[C@H](CC(=O)N[C@H](C(C)C)C(=O)N2)OC(=O)C(C(C)C)NC1=O (some centres undefined) | inactive
37 | Cn1cc(NC(=O)c2cc(NC(=O)c3cc(NC=O)cn3C)cn2C)cc1C(=O)NCCC(=N)N | inactive
38 | CO[C@H]1C[C@H](O[C@H]2[C@H](C)[C@@H](O[C@@H]3O[C@H](C)C[C@H](N(C)C)[C@H]3OC(C)=O)[C@@H](C)C[C@]3(CO3)C(=O)[C@H](C)[C@@H](OC(C)=O)[C@@H](C)[C@@H](C)OC(=O)[C@@H]2C)O[C@@H](C)[C@@H]1OC(C)=O | inactive
39 | CO[C@H]1[C@@H](O)[C@H](N)[C@@H](O[C@H]2O[C@H]([C@H](C)N)CC[C@H]2N)[C@H](O)[C@@H]1N(C)C(=O)CN | inactive
40 | CCCC(CCC)C(N)=O | inactive
41 | O=C(Cn1c(=O)sc2ccc(Cl)cc21)N1CCN(CCO)CC1 | inactive
42 | CCCCCCCCCCCCCCCC(=O)OC[C@@H](COP(=O)([O-])OCC[N+](C)(C)C)OC(=O)CCCCCCCCCCCCCCC | inactive
43 | CC[C@H](C)CCCCC(=O)N[C@@H](CCN)C(=O)N[C@H](C(=O)N[C@@H](CCN)C(=O)N[C@H]1CCNC(=O)[C@H]([C@@H](C)O)NC(=O)[C@H](CCN)NC(=O)[C@H](CCN)NC(=O)[C@H](CC(C)C)NC(=O)[C@@H](CC(C)C)NC(=O)[C@H](CCN)NC1=O)[C@@H](C)O (X2-[Dab]T[Dab][Dab][Dab][dL]L[Dab][Dab]T; lactam 4-C) | inactive
44 | N[C@H](CCC(=O)O)C(=O)O | inactive
